Data taken from PubChem BioAssay (NCI).
Compounds without any hit were thinned out: in the full panel of roughly 83,000, 20% have a hit.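 Each cell line was grown in a 96-well plate and treated with one concentration of compound for 48 hours. Values below 10 were considered active.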 The source made the active and inactive calls.

Legend:
Test in all cases: NCI-60 one-dose screen, 48 h (100 = growth as untreated, 0 = no growth, -100 = all killed)
Conditions in all cases: 10 µM unless noted
SR leukemia = test system: SR leukemia
RPMI-8226 leukemia = test system: RPMI-8226 leukemia
OVCAR-5 ovarian = test system: OVCAR-5 ovarian
OVCAR-4 ovarian = test system: OVCAR-4 ovarian
SK-OV-3 ovarian = test system: SK-OV-3 ovarian
IGROV1 ovarian = test system: IGROV1 ovarian
OVCAR-3 ovarian = test system: OVCAR-3 ovarian
HS 578T breast = test system: HS 578T breast
NCI/ADR-RES ovarian = test system: NCI/ADR-RES ovarian
OVCAR-8 ovarian = test system: OVCAR-8 ovarian

Measured: growth

Cc1c2ccccc2nc2cc3c(cc12)[C@H]1CC[C@]2(C)C(=O)CC[C@H]2[C@@H]1CC3
inactive: SR leukemia 92.9% | RPMI-8226 leukemia 79.5% | OVCAR-5 ovarian 97.6% | OVCAR-4 ovarian 95.8% | SK-OV-3 ovarian 124% | IGROV1 ovarian 101% | OVCAR-3 ovarian 104% | HS 578T breast 86.3% | NCI/ADR-RES ovarian 103%

N=C(N)c1ccc(OCCSCCOc2ccc(C(=N)N)cc2)cc1
inactive: SR leukemia 73.1% | RPMI-8226 leukemia 73.9% | OVCAR-5 ovarian 77.6% | OVCAR-4 ovarian 64.7% | SK-OV-3 ovarian 82% | IGROV1 ovarian 93.3% | OVCAR-3 ovarian 86.4% | HS 578T breast 85.4% | NCI/ADR-RES ovarian 97.7%

OC1(c2ccccc2)c2ccccc2N(c2ccccc2)c2ccc(Cl)cc21 (stereo not given)
active: SR leukemia -28.7% | RPMI-8226 leukemia -6.58% | OVCAR-8 ovarian -45% | OVCAR-4 ovarian -82.8% | IGROV1 ovarian -94.5% | OVCAR-3 ovarian -98.1% | HS 578T breast 4.35%
inactive: NCI/ADR-RES ovarian 14.8%

COc1ccccc1/C=C/C(=O)Nc1ccc(F)cc1
inactive: SR leukemia 95% | RPMI-8226 leukemia 85.4% | OVCAR-5 ovarian 108% | OVCAR-4 ovarian 86.8% | SK-OV-3 ovarian 81.5% | IGROV1 ovarian 83.2% | OVCAR-3 ovarian 104% | HS 578T breast 104% | NCI/ADR-RES ovarian 101%

C=C(C)[C@@H]1CC[C@]2(C(=O)Nc3ccccn3)CC[C@]3(C)[C@H](CC[C@@H]4[C@@]5(C)CCCNC(C)(C)[C@@H]5CC[C@]43C)[C@@H]12
active: SR leukemia -29.5% | RPMI-8226 leukemia -46% | OVCAR-4 ovarian 8.81%
inactive: OVCAR-5 ovarian 70.7% | SK-OV-3 ovarian 32.2% | IGROV1 ovarian 35.4% | OVCAR-3 ovarian 20.9% | HS 578T breast 26.9% | NCI/ADR-RES ovarian 61%

COc1ccc(Cl)cc1Nc1nc(C(F)(F)F)ccc1C(=O)N/N=C/c1ccc([N+](=O)[O-])cc1
active: SR leukemia 0.718% | RPMI-8226 leukemia -49.7% | OVCAR-5 ovarian 4.96% | OVCAR-4 ovarian -12.1% | HS 578T breast 3.18% | NCI/ADR-RES ovarian 2.09%
inactive: SK-OV-3 ovarian 14.5%

COc1ccc(OC)c(Nc2nnc(-c3cc(OC)c(OC)c(OC)c3)o2)c1
inactive: SR leukemia 89.6% | RPMI-8226 leukemia 95.2% | OVCAR-5 ovarian 105% | OVCAR-4 ovarian 99.3% | SK-OV-3 ovarian 104% | IGROV1 ovarian 98.5% | OVCAR-3 ovarian 112% | HS 578T breast 107% | NCI/ADR-RES ovarian 94.4%

Clc1ccc(-c2nc(C(Cl)Cl)nc3cc(-c4ccccc4)nn23)cc1
inactive: SR leukemia 10.4% | RPMI-8226 leukemia 38.5% | OVCAR-5 ovarian 17% | SK-OV-3 ovarian 18.6% | NCI/ADR-RES ovarian 19.7%
active: OVCAR-4 ovarian -7.63% | OVCAR-3 ovarian -10.2% | HS 578T breast -4.46%

O=C(Nc1ncc(Cc2ccccc2)s1)c1sc2ccccc2c1Cl
active: OVCAR-3 ovarian -30.6%
inactive: SR leukemia 16% | RPMI-8226 leukemia 28% | OVCAR-5 ovarian 41.8% | OVCAR-4 ovarian 68.1% | SK-OV-3 ovarian 28.8% | IGROV1 ovarian 33.1% | HS 578T breast 13.5% | NCI/ADR-RES ovarian 16.1%

O=c1cc(-c2ccccc2)nc(SCc2nc3cc(Cl)c(Cl)cc3[nH]2)[nH]1
active: SR leukemia 6.56%
inactive: RPMI-8226 leukemia 114% | OVCAR-5 ovarian 95.2% | OVCAR-4 ovarian 101% | SK-OV-3 ovarian 92.4% | OVCAR-3 ovarian 106% | HS 578T breast 105% | NCI/ADR-RES ovarian 97%

CCn1cc(Cc2cc(C(=O)Nc3cc4cc(OC)c(OC)cc4c(C)n3)ccc2Cl)cn1
inactive: SR leukemia 10% | RPMI-8226 leukemia 29.6% | OVCAR-5 ovarian 103% | OVCAR-4 ovarian 58.2% | SK-OV-3 ovarian 57.9% | IGROV1 ovarian 69.5% | OVCAR-3 ovarian 38% | HS 578T breast 49.5% | NCI/ADR-RES ovarian 22.5%

CN1CCN(c2ccc(NC3=CC(=O)c4ncncc4C3=O)cc2)CC1
active: SR leukemia -5.62% | RPMI-8226 leukemia -29.1% | OVCAR-5 ovarian -92.3% | OVCAR-4 ovarian -99% | SK-OV-3 ovarian -63.7% | IGROV1 ovarian -86.6% | OVCAR-3 ovarian -58.6% | HS 578T breast -19.6% | NCI/ADR-RES ovarian -20.4%

CS(=O)(=O)Nc1cc(-c2ccc3ncnc(Nc4ccc5c(cnn5Cc5ccccc5F)c4)c3c2)cnc1Cl
inactive: SR leukemia 35.4% | OVCAR-5 ovarian 37.9% | OVCAR-4 ovarian 63.4% | SK-OV-3 ovarian 29.9% | OVCAR-3 ovarian 13.1% | NCI/ADR-RES ovarian 92.2%
active: RPMI-8226 leukemia 5.17% | IGROV1 ovarian -15.8% | HS 578T breast 7.95%

COC(=O)c1ccc2c(c1)c1c(C)c3cnccc3c(C)c1n2C
active: RPMI-8226 leukemia -15.4% | OVCAR-5 ovarian -33.3% | OVCAR-4 ovarian -14.8% | SK-OV-3 ovarian -15.3% | IGROV1 ovarian -33.1% | OVCAR-3 ovarian -26% | HS 578T breast -15% | NCI/ADR-RES ovarian -25%
inactive: SR leukemia 18.2%

N#Cc1c(-c2ccccc2)nc2c(c(-c3ccccc3)nn2-c2ccccc2)c1-c1ccc(N2CCCCC2)cc1
inactive: SR leukemia 114% | RPMI-8226 leukemia 107% | OVCAR-5 ovarian 102% | OVCAR-4 ovarian 105% | SK-OV-3 ovarian 104% | IGROV1 ovarian 104% | OVCAR-3 ovarian 111% | HS 578T breast 109% | NCI/ADR-RES ovarian 100%

COC(=O)/C=C1/SC(=Nc2ccc(F)cc2)N(CCc2c[nH]c3ccc(O)cc23)C1=O
inactive: OVCAR-5 ovarian 76.3% | OVCAR-4 ovarian 30.3% | SK-OV-3 ovarian 80.8% | IGROV1 ovarian 24.6% | OVCAR-3 ovarian 21.5% | HS 578T breast 37.4% | NCI/ADR-RES ovarian 32.7%
active: SR leukemia -4.72% | RPMI-8226 leukemia 4.11%

C=C1C(=O)O[C@H]2[C@H]1CC/C(CNC(=O)Cc1c[nH]c3ccccc13)=C\CC[C@@]1(C)O[C@@H]21
active: SR leukemia -13.6% | RPMI-8226 leukemia -0.862% | OVCAR-3 ovarian -5.5%
inactive: OVCAR-5 ovarian 46.2% | OVCAR-4 ovarian 38.2% | SK-OV-3 ovarian 106% | IGROV1 ovarian 27.7% | HS 578T breast 78.1% | NCI/ADR-RES ovarian 89.9%

Cc1ccc(OCCOCCOCCOCCOCCOc2ccc(C)n(O)c2=S)c(=S)n1O
active: SR leukemia 4.81% | NCI/ADR-RES ovarian 1.54%
inactive: RPMI-8226 leukemia 11.5% | OVCAR-5 ovarian 41.7% | OVCAR-4 ovarian 22.7% | SK-OV-3 ovarian 10.2% | OVCAR-3 ovarian 29.6% | HS 578T breast 45.8%

O=C(CCCCCCCC(=O)N1CCCCC1)N1CCCCC1
inactive: SR leukemia 135% | RPMI-8226 leukemia 103% | OVCAR-5 ovarian 98.7% | OVCAR-4 ovarian 107% | SK-OV-3 ovarian 115% | IGROV1 ovarian 109% | HS 578T breast 96.5% | NCI/ADR-RES ovarian 89%

Cc1ccc(C2CC(c3cccc(Nc4ccncc4)c3)=Nc3c(N)nc(N)nc3N2)cc1 (stereo not given)
active: SR leukemia -4.18%
inactive: RPMI-8226 leukemia 44.9% | OVCAR-5 ovarian 95.5% | OVCAR-4 ovarian 81.2% | SK-OV-3 ovarian 97.9% | IGROV1 ovarian 42.4% | OVCAR-3 ovarian 82.1% | HS 578T breast 80% | NCI/ADR-RES ovarian 101%

C/C=C1/CN(CCCCC)CC[C@H]1C(=O)c1cc2ccccc2[nH]1
inactive: SR leukemia 98.4% | RPMI-8226 leukemia 94.9% | OVCAR-5 ovarian 96.3% | OVCAR-4 ovarian 86.6% | SK-OV-3 ovarian 83.3% | IGROV1 ovarian 98.5% | OVCAR-3 ovarian 94% | HS 578T breast 97.3% | NCI/ADR-RES ovarian 93.6%

N#Cc1nn(-c2cc(=O)[nH]c3ccc(Br)cc23)c(N)c1C#N
active: SR leukemia -14.2% | RPMI-8226 leukemia -29.7%
inactive: OVCAR-4 ovarian 81.6% | SK-OV-3 ovarian 69.1% | IGROV1 ovarian 90.5% | OVCAR-3 ovarian 103% | HS 578T breast 88.6% | NCI/ADR-RES ovarian 102%

O=C(c1c[nH]c2ccccc12)c1n[nH]c(=S)n1-c1ccc([N+](=O)[O-])cc1
inactive: SR leukemia 92% | RPMI-8226 leukemia 68.4% | OVCAR-5 ovarian 101% | OVCAR-4 ovarian 85% | SK-OV-3 ovarian 95.4% | IGROV1 ovarian 73.1% | OVCAR-3 ovarian 95.3% | HS 578T breast 92.8% | NCI/ADR-RES ovarian 106%

CC12OC(CC(O)C1O)n1c3ccccc3c3c4c(c5c6ccccc6n2c5c31)C(=O)N(CCN1CCCC1)C4=O (stereo not given)
active: SR leukemia 2.44% | RPMI-8226 leukemia 1.17%
inactive: OVCAR-5 ovarian 41.4% | OVCAR-4 ovarian 27.9% | SK-OV-3 ovarian 10.4% | IGROV1 ovarian 13.9% | OVCAR-3 ovarian 25.7% | HS 578T breast 41.1% | NCI/ADR-RES ovarian 46.4%

Nc1nc(C(=O)N/N=C/c2ccc(F)cc2)nn1-c1ccc(S(N)(=O)=O)cc1
inactive: SR leukemia 98.5% | RPMI-8226 leukemia 91% | OVCAR-5 ovarian 104% | OVCAR-4 ovarian 98.4% | SK-OV-3 ovarian 105% | IGROV1 ovarian 91.5% | OVCAR-3 ovarian 102% | HS 578T breast 101% | NCI/ADR-RES ovarian 98.3%

CCOC(=O)c1c(C)nc2c(c1N)C(=O)C(=O)N2Cc1ccc(OC)cc1
inactive: SR leukemia 31% | OVCAR-8 ovarian 61.6% | OVCAR-5 ovarian 97.5% | OVCAR-4 ovarian 46.6% | SK-OV-3 ovarian 108% | IGROV1 ovarian 82.5% | OVCAR-3 ovarian 18.2% | HS 578T breast 79.2%
active: NCI/ADR-RES ovarian 8.45%

C=C1C(=O)O[C@H]2[C@H]1CC/C(COC(=O)NCc1ccc(Cn3c(=O)sn(-c4ccc(I)cc4)c3=O)cc1)=C\CC[C@@]1(C)O[C@@H]21
inactive: SR leukemia 63% | OVCAR-8 ovarian 82.1% | OVCAR-5 ovarian 96.5% | OVCAR-4 ovarian 58.9% | SK-OV-3 ovarian 100% | IGROV1 ovarian 67.5% | OVCAR-3 ovarian 23.7% | HS 578T breast 85.7% | NCI/ADR-RES ovarian 106%
